Assay outcomes from PubChem BioAssay.
Shown are actives, neighbours in structure and some others; about 7.4% of the full set was active somewhere.
Luc counter = blocks Kinase-Glo luciferase, a counter-screen artifact; Kinase-Glo luciferase, ATP luminescence, 8 min; 200,000 tested, 0.28% active; Q27757; Potency, µM (top dose mostly 38.3 µM), inactives show at the highest dose activity change, negative = inhibition, usual class: inhibitors; further: on the % scale 0 is the no-effect control and ±100 the full control effect; nearly all actives have a fitted effect of over 60% in size
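Kinase-Glo luciferase light output from ATP and luciferin was measured with 10 uM ATP, within the enzyme's linear range. Buffer: 50 mM imidazole pH 7.2, 50 mM KCl, 7 mM MgCl2, 0.01% Tween 20, 0.05% BSA; luminescence read after 8 min at ambient temperature.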
ELG1 genotoxic = genotoxicity induction in ELG1-luciferase HEK293T cells; HEK293T ELG1-luciferase reporter, luminescence, 16 h; AID 504466; 330,000 tested, 1.3% active; Potency, µM (doses to about 46 µM), for the others: at the highest dose activity change, positive = activation, hits mostly activators; further: % of control where 0% means no effect; nearly all actives have a fitted effect of over 60% in size
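Genotoxic stress is detected as increased luminescence from luciferase-tagged ELG1 in HEK293T cells, measured with ONE-Glo after a 16 hr treatment at 37 °C.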
NPC1 prom act = NPC1 promoter activation; Huh7 NPC1 promoter luciferase reporter, 24 h; 320,000 tested, 2.4% active; Potency, µM (highest dose often 9.22 µM), for the others: top-dose activation, most hits filed as activators; AID 485313; further: % of control where 0% means no effect; nearly all actives have a fitted effect of over 60% in size
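Compounds in DMSO were transferred onto Huh7 NPC1-luciferase reporter cells pre-incubated 2 h; after 24 h at 37 °C, Amplite reagent was dispensed and luminescence recorded 10 min later.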
FLuc modulator = firefly luciferase modulation, counter-screen for miR-21 project; purified FLuc, Km substrates, luminescence inhibition; Potency, µM (titrated, usually from 57.5 µM), inactives show top-dose activity change, negative = inhibition, actives largely listed as inhibitors; 360,000 tested, 6.9% active;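 further: plate controls were vehicle for no effect and reference inhibitor for full effect; nearly all actives have a fitted effect of over 55% in size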
Target sequence (P08659 whole entry, looked up): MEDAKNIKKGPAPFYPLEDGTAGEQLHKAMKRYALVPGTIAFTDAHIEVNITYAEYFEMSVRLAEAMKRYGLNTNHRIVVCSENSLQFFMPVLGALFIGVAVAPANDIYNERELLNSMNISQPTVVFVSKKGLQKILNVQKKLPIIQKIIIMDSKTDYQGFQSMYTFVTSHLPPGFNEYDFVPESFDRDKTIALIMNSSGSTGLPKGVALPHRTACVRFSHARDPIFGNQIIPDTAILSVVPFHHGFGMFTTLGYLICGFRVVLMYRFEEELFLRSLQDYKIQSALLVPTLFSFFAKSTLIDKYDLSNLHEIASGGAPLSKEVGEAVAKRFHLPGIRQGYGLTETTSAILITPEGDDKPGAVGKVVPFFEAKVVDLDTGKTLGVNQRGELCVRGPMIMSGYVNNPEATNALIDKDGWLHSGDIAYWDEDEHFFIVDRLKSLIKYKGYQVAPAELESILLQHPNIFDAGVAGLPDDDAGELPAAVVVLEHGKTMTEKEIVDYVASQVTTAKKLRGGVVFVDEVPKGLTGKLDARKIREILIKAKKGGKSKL
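Purified P. pyralis luciferase (10nM final) with 10uM D-luciferin and 10uM ATP (Km levels) in 50mM Tris acetate pH 7.5, 10mM Mg acetate, 0.01% Tween-20, 0.05% BSA; qHTS 6-point titration, ~60 µM downward; luminescence read.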
SMN2 splice up = SMN2 splice variant enhancement; HEK293 SMN2-luciferase splicing reporter, luminescence, 30-36 h; Potency, µM (titrated, usually from 46.1 µM), for inactives: at the highest dose activity change, positive = activation, usual class: activators; 210,000 tested, 2.8% active; AID 1458; further: % of control where 0% means no effect; nearly all actives have a fitted effect of over 55% in size
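HEK293 cells carry an SMN2 minigene-luciferase reporter in which exon 7 inclusion puts luciferase in frame. Cells were seeded at 2000 cells/well, attached for 10-12 hours, then exposed to compounds for 30-36 hours at 37C before ONE-Glo luminescence.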
Rab9 promoter act = activates the Rab9 promoter. AID 485297. 320,000 tested, 2.8% active. Potency, µM (top dose mostly 9.22 µM), without a hit: at the highest dose activation, negative = inhibition, actives largely listed as activators. Huh7 Rab9 promoter-luciferase reporter, luminescence, 24 h; further: % of control where 0% means no effect; nearly all actives have a fitted effect of over 60% in size
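Measured in stably transfected Huh7 cells bearing a Rab9 promoter–luciferase construct: 24 h compound treatment at 37 °C, followed by luminescence detection.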
* marks the source's active call; other numbers are inactive results; ? = inconclusive; / = not tested or not shown; [ ] = remark or other dose. The call rests on the fitted dose curve; in most records, active means well fitted curve in the direction sought with a large enough effect; inconclusive means small, poorly fitted or top-dose-only effect, or another doubt; inactive means no such curve, though single readings can be large; an effect the other way counts as inactive or inconclusive. Potency means the concentration at half of the fitted maximal effect.

SMILES	Luc counter	ELG1 genotoxic	NPC1 prom act	FLuc modulator	SMN2 splice up	Rab9 promoter act
COc1cc(C(=O)Nc2ccc(N(C)C)cc2)c([N+](=O)[O-])cc1OC	-4%	?	9%	4.8µM*	-3%	-4%
Cc1c(NC(=O)Nc2ccc(Br)cc2F)sc2nc3n(c(=O)c12)CCC(C)CC3 (stereo not given)	/	/	/	7%	-5%	/
CCNC(=S)N/N=C/c1cccc(/C=N/NC(=S)NCC)c1	1%	-1%	9%	2%	3%	14%
C=CCc1cccc(C=Nc2cccn3cc(-c4ccccc4)nc23)c1O	-8%	?	?	-17%	25µM*	?
Cc1cs/c(=N/C(=S)Nc2ccccc2)n1C	-10%	2.9µM*	1.1µM*	4.8µM*	1.3µM*	1.6µM*
COC(=O)c1ccccc1NC(=O)Nc1ccc2c(c1)OCO2	18%	?	21%	?	-15%	26%
Cc1ccn2cc(-c3ccc(NC(=O)c4ccco4)cc3)nc2c1	-13%	?	3.2µM*	3.4µM*	4.5µM*	1.4µM*
CCC1CN(C(=O)N2CCC(C(=O)Nc3cc(C)ccc3C)CC2)c2ccccc2O1 (stereo not given)	/	/	/	-8%	/	/
O=C(CCCOc1ccc(Cl)cc1)N1CCCCC1	4%	21µM*	27%	-26%	/	3.5µM*
Cc1ccc2c(c1)N=C(c1ccccc1)CC(C(Cl)Cl)=N2	/	?	?	8.5µM*	/	3.2µM*
Cc1nnc(NC(=O)CSCc2cc(=O)c3ccccc3[nH]2)s1	/	/	-5%	-2%	/	-2%
COc1ccc(OC)c(CCNC(=O)c2cc3c(s2)-c2c(C)cccc2OC3)c1	/	/	/	1%	5%	/
COc1ccc(/C=C/C(=O)c2ccc(OC)cc2OC)cc1	/	5%	20%	12µM*	/	12%
COc1nccnc1NS(=O)(=O)c1ccc(N=Cc2c(C)[nH]n(-c3ccc(C)c(C)c3)c2=O)cc1	10µM*	12%	3%	15µM*	-19%	15%
CS(=O)(=O)Nc1cccc(C2=NN(C(=O)c3ccco3)C(c3ccco3)C2)c1 (stereo not given)	/	-5%	-15%	17µM*	/	-2%
CC(C)=CCN1CCN(Cc2cnc(N3CCOCC3)s2)CC1CCO (stereo not given)	-3%	?	3.2µM*	2.1µM*	/	2.8µM*
COc1ccc(N/C=C2\CCOC2=O)cc1	0%	12%	5%	2%	-6%	10%
Cc1cccc(-n2ncc3c(NCCOCCO)ncnc32)c1	/	/	/	19µM*	/	/
c1ccc2c(c1)oc1c(Nc3ccc4c(c3)OCO4)ncnc12	-10%	5.8µM*	1.4µM*	2.1µM*	?	1µM*
Cc1ccc(NC(=O)CN2C(=O)CCc3cc(S(=O)(=O)N4CCOCC4)ccc32)c(C)c1	/	/	/	-2%	/	/
COc1cc(/C=C2\CC/C(=C\c3ccc(OCCO)c(OC)c3)C2=O)ccc1OCCO	5%	-4%	-3%	-9%	-24%	-2%
COC(=O)N/N=C\c1c(C)nn(-c2ccccc2)c1Cl	-1%	?	?	15µM*	?	?
Cc1ccc2ncccc2c1	/	3%	14%	-2%	14%	-4%
Cc1ccc(-c2csc(=S)[nH]2)cc1	/	?	3.2µM*	?	/	?
C/C(=N\NC(=O)C1CC1c1ccccc1)c1cccs1 (stereo not given)	-7%	-1%	1%	5%	13%	3%
SMILES	Luc counter	ELG1 genotoxic	NPC1 prom act	FLuc modulator	SMN2 splice up	Rab9 promoter act
COc1ccc(-n2ccnc2SCC(=O)Nc2nnc(C)s2)cc1	/	/	/	-5%	/	/
CCOc1ccc(NC(=O)c2ccc3c(=O)n4c(nc3c2)CCCCC4)cc1	/	-3%	-9%	3%	6%	-8%
O=c1c(N2CCN(c3cccc(C(F)(F)F)c3)CC2)csc2ccccc12	/	/	/	0%	/	/
Nc1nnc(SCCCOc2ccc(F)cc2)s1	/	-5%	-4%	15µM*	/	3%
O=C(Nc1nc2c(s1)CCc1ccccc1-2)c1cccs1	1%	9%	?	13µM*	9%	?
O=C(CSc1nnc(Nc2ccccc2F)s1)NCC1CCCO1 (stereo not given)	/	4%	/	/	/	/
COc1cccc(OCc2nc3ccccc3n2CCOc2ccc(C)cc2)c1	/	/	/	-15%	-11%	/
C[C@]12C[C@@](C)(C=C1/C=C/c1ccccc1)C(=O)C[C@H]2c1ccccc1	1%	/	/	/	3%	/
O=C(NCCc1ccccc1)c1ccc(Cn2c(SCc3cccc(F)c3)nc3cccnc32)cc1	/	/	5%	-10%	/	-2%
O=Nc1c(-c2c(O)[nH]c3ccccc23)[nH]c2ccccc12	-25%	/	4.6µM*	/	13µM*	?
Cc1ccc(OCC(=O)O/N=C(\N)c2ccccn2)cc1	-13%	?	4µM*	13µM*	13µM*	2.5µM*
COc1cc(C)ccc1OCc1cc(C(=O)N2C[C@H]3CC[C@H]2C3)no1	/	4%	3%	-19%	/	0%
O=C(c1cn(-c2ccccc2)nc1-c1ccc(Cl)cc1)N1CCOCC1	1%	-1%	-1%	?	18%	-2%
COC(=O)[C@@]1(Cc2ccc(OC)cc2)[C@H]2c3cc(C(=O)N(C)C)n(Cc4cc(F)c(F)c(F)c4)c3C[C@H]2CN1C(=O)c1ccccc1	-1%	/	/	/	-25%	/
CCOC(=O)N1CCC(NC(=O)Cn2ncc3c4ccccc4n(C)c3c2=O)CC1	3%	9%	11%	19µM*	7%	12%
CC(C)Cn1c(-c2cccs2)nc2nc3ccccc3nc21	-3%	-8%	-1%	?	-1%	2%
Cc1ccc(C(=O)NC(=S)NCC2CCCO2)cc1[N+](=O)[O-] (stereo not given)	1%	0%	0%	0%	16%	10%
COc1ccc(/C=C2\SC(=S)N(CCCC(=O)Nc3ccccc3C(=O)O)C2=O)cc1OC	/	-1%	6%	3%	/	3%
Cc1cc(C)nc(Nc2cccc3ccccc23)n1	/	0%	5%	-4%	/	-2%
